Screens deposited in PubChem by Sanford-Burnham Center for Chemical Genomics.
CYP2C19 act – activators of human cytochrome P450 2C19; AID 1025; P33261; activation factor at 5 µM; recombinant CYP2C19, luciferin-H EGE luminescence; stronger effect = higher value; 0 = fully inhibited enzyme, 1 = untreated enzyme; 96,000 tested, under 10 active;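 active = activation factor of at least 2 at 5 µM in the primary screen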;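 note: 0 = wells with 2.5 mM tranylcypromine and 1 = vehicle-only wells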
CYP2C9 act – CYP2C9 (human) activation; recombinant CYP2C9, luciferin-H conversion, luminescence; stronger effect = higher value; factor 1 = untreated enzyme, 0 = blocked; activation factor at 5 µM; actives 1.4% (n = 96,000); AID 1024;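 active = activation factor of 2 or more for CYP2C9 at a 5 µM dose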;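 note: 0 = sulfaphenazole-blocked wells and 1 = vehicle-only wells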
Target sequence (P11712 whole entry, looked up): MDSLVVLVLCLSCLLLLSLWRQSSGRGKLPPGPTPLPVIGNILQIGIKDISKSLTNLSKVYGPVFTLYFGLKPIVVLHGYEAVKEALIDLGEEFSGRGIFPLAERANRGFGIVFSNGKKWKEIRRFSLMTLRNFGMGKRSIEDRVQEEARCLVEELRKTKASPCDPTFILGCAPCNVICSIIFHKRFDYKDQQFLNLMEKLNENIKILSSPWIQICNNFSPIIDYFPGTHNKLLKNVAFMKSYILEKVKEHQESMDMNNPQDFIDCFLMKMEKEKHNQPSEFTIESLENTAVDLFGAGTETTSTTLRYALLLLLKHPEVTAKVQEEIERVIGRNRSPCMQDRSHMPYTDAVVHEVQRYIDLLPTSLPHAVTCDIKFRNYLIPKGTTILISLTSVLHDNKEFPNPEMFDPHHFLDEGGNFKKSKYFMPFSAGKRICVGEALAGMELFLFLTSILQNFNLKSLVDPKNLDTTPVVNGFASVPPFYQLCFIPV
CYP2C9 inh – blocks human cytochrome P450 2C9; P11712; CYP2C9 Supersomes, luciferin-H conversion, luminescence; inhibition, % at 5 µM; actives 20% (n = 96,000);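 active = blocking of liver enzyme CYP2C9 beyond about 50% at 5 µM, limit read from the data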
CYP2C19 inh – inhibitors of human CYP2C19; P33261; CYP2C19 Supersomes, luciferin-H EGE luminescence, 30 min; inhibition, % at 5 µM; actives 21% (n = 96,000); AID 778;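 active = CYP2C19 inhibition above a set limit at 5 µM in the primary screen, cut at about 50% in these data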;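 note: plate controls were negative control wells for no effect and 2.5 mM tranylcypromine positive control for full effect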
* hit, by the source's call. Shown are actives, neighbours in structure and some others; about 31% of the full set was active somewhere.

SMILES | CYP2C19 act | CYP2C9 act | CYP2C9 inh | CYP2C19 inh
N/C(CCN1CCCCC1)=N/O | 1 | 1.1 | -11 | -1
O=C(COc1ccc(Cl)cc1)NCc1nnc(SCC(=O)Nc2ccccc2)o1 | 0.8 | 2* | -96 | 17
CN(CCOc1ccc(-c2ccn(S(=O)(=O)c3cccc4ccccc34)n2)cc1)c1ccccn1 | 0.5 | 0.5 | 49 | 50*
C=CCn1c(SCc2nc3ccccc3[nH]2)nnc1-c1ccc(OC)cc1 | 0.2 | 0.8 | 22 | 81*
CCCn1nnc(NC(=O)c2ccc(F)cc2)n1 | 0.7 | 0.8 | 20 | 26
COc1cccc(NC(=O)c2ccccc2-c2nc(-c3cccc(C)c3)no2)c1 | 0.6 | 0.4 | 61* | 36
Cn1c(=O)c(=O)n(C)c2cc(S(=O)(=O)N3CCOCC3)ccc21 | 0.9 | 0.9 | 13 | 12
S=C(c1ccc2c(c1)OCO2)N1CCCC1 | 0.6 | 1 | 2 | 41
C=CCNC(=O)c1onc(CSc2cccc3ccccc23)c1C(=O)O | 0.4 | 0.1 | 94* | 59*
CN(CC(=O)Nc1ccc(C#N)cc1)Cc1ccc(Cl)cc1 | 0.1 | 0.2 | 75* | 89*
Cc1cc(N)ccc1-n1c(C)ccc1C | 0.5 | 0.6 | 36 | 53*
C=C(C)CSc1nc(N)c(C#N)c(-c2ccc(C)cc2)c1C#N | 0.9 | 0.5 | 50* | 13
CCC(C(=O)N1CCc2cc(OC)c(OC)cc2C1)c1ccccc1 (stereo unspecified) | 0.3 | 0.3 | 73* | 73*
Cc1ccc(C)c(CN2CCCN(C(=O)Cn3ncc4c3-c3ccccc3OC4)C2)c1 | 0.2 | 0.4 | 56* | 79*
O=C(C1CCN(S(=O)(=O)N2CCC3(CC2)OCCO3)CC1)N1CCC(Cc2ccccc2)CC1 | 0.4 | 0.2 | 76* | 58*
CCCCS(=O)Cc1ccccc1 (stereo unspecified) | 1.1 | 1.4 | -42 | -9
COc1ccc(CC(=O)N2CC(=O)N(CCc3ccccc3)C(=O)C2)cc1 | 0.7 | 1 | 0 | 26
C=C(C)Cn1c(N(CCO)Cc2ccccc2)nc2c1c(=O)[nH]c(=O)n2C | 1.2 | 1.7 | -67 | -22
Fc1ccc(CN2CCN(c3ncccn3)CC2)cc1 | 0.4 | 0.9 | 13 | 57*
CCN1C(=O)C2(Nc3ccccc3-c3nc4ccccc4n32)c2cc(OC)ccc21 (stereo unspecified) | 0.7 | 0.3 | 69* | 34
O=c1[nH]nc(Sc2ncnc3sccc23)n1CCc1ccccc1 | 0.2 | 0.8 | 25 | 80*
O=C(O)CCC(=O)Nc1ccc(Cc2ccc(NC(=O)CCC(=O)O)c(O)c2)cc1O | 1.2 | 1.1 | -10 | -16
O=C(CCC(=O)c1cccs1)Nc1ccccc1F | 0.5 | 0.9 | 13 | 52*
N#Cc1nc(COc2ccccc2)oc1NCCN1CCOCC1 | 0.9 | 0.9 | 9 | 9
COc1cc(C2C(C(=O)c3ccco3)=C(O)C(=O)N2Cc2cccnc2)cc(OC)c1OC (stereo unspecified) | 1 | 0.9 | 7 | 3
SMILES | CYP2C19 act | CYP2C9 act | CYP2C9 inh | CYP2C19 inh
CCOC(=O)C1=C(CN2CCSCC2)NC(=O)NC1c1cc(C)ccc1C (stereo unspecified) | 0.6 | 0.4 | 56* | 38
CCC(C)NC(=O)Cn1c(=O)n(CCCCC(=O)NCc2ccco2)c(=O)c2ccccc21 (stereo unspecified) | 0.8 | 0.7 | 27 | 21
Cc1occc1C(=O)NNC(=O)NC12CC3CC(CC(C3)C1)C2 | 0.8 | 1 | -4 | 15
CS(=O)(=O)c1ccccc1COC(=O)Nc1ccc(Cl)cc1 | 0.3 | 1 | -1 | 69*
Cc1c(N=Cc2c(O)n(Cc3ccco3)c(=O)c3ccccc23)c(=O)n(-c2ccccc2)n1C | 0.4 | 0.2 | 81* | 56*
CCCC1=C(C(=O)OCC)C(c2ccncc2)n2ncnc2N1 (stereo unspecified) | 0.2 | 0 | 97* | 78*
CCOc1ccc(S(=O)(=O)NCCCN2CCOCC2)c2ccccc12 | 0.4 | 1.6 | -56 | 60*
Cc1ccc(-n2ncc3c(NCCCn4ccnc4)ncnc32)c(C)c1 | 0.3 | 0.2 | 80* | 73*
O=c1c2ccccc2c(/C=N/n2cnnc2)c(O)n1-c1ccccc1 | 0.9 | 0.4 | 61* | 6
Cc1nn(-c2ccccc2)c(Cl)c1C1C(C#N)=C(N)Oc2c1c(C)nn2-c1ccccc1 (stereo unspecified) | 0.2 | 0.1 | 91* | 81*
CCOC(=O)c1ccc(COC(=O)c2cc3ccccc3oc2=O)o1 | 0.5 | 0.9 | 8 | 52*
CCN(CC)c1ncn(Cc2c(Cl)cccc2Cl)c2ncnc1-2 | 0.6 | 0.6 | 36 | 35
CC(C)(C)c1ccc(OCC(=O)NNC(=O)Cc2cccs2)cc1 | 1.1 | 1.3 | -26 | -8
O=C1CC(O)(C(F)(F)F)Oc2c1ccc1ccccc21 (stereo unspecified) | 0.2 | 0 | 96* | 84*
CC(C)(C)c1ccc(S(=O)(=O)NCCOCC(F)(F)C(F)F)cc1 | 0 | 2.4* | -141 | 97*
O=C(NC1CCCC1)C1CCCN1C(=O)Nc1ccc(Cl)cc1 (stereo unspecified) | 0.7 | 1 | 3 | 27
Cc1nnc(SCCn2c(N3CCN(Cc4ccccc4)CC3)nc3c2c(=O)[nH]c(=O)n3C)s1 | 0.3 | 0.4 | 59* | 71*
CCOc1ccc(NC(=O)CSc2nnc(-c3ccncc3)n2CC2CCCO2)cc1 (stereo unspecified) | 0.7 | 0.5 | 49 | 29
CC(=O)Nc1nc(=S)n(-c2ccccc2)[nH]1 | 1 | 0.9 | 5 | -1
O=C(Nc1cccc(Cl)c1)N1CCCC1 | 1 | 1.1 | -15 | 0
CCn1c(-c2ccccc2)c[nH]c1=S | 0.4 | 0.7 | 31 | 58*
O=C(CCC(=O)OCC(=O)c1ccc(Br)cc1)Nc1ccc(Br)c2cccnc12 | 0.7 | 3* | -199 | 31
COc1ccccc1C1/C(=C(/O)c2ccccc2)C(=O)C(=O)N1CC(C)C (stereo unspecified) | 1.1 | 0.4 | 59* | -10
CC1(C)NC(=O)N(CC(O)COc2ccccc2C(=O)N2CCCCC2)C1=O (stereo unspecified) | 0.9 | 0.8 | 17 | 14
COCCn1c(=NC(=O)c2ccc3c(c2)OCO3)c(C#N)cc2c(=O)n3cccc(C)c3nc21 | 1.2 | 1.1 | -13 | -23
SMILES | CYP2C19 act | CYP2C9 act | CYP2C9 inh | CYP2C19 inh
CC(=O)c1ccc2c3c(cccc13)CC2 | 1 | 3.6* | -259 | 4
COC(=O)c1nn(-c2ccccc2)c(-c2ccccc2)c1C(=O)c1ccccc1 | 0.7 | 0.6 | 43 | 34
Cc1ccc2nc(NC(=O)CCn3c(=O)sc4ccccc43)sc2c1 | 1.2 | 0.4 | 58* | -18
COC(=O)c1c(NC(=O)CCCC(=O)O)sc2c1CCC2 | 1 | 1.2 | -20 | 0
COc1ccc(CCNC(=O)CN2CCCc3ccccc32)cc1OC | 0.3 | 0.4 | 59* | 74*
COc1cc(C(=O)NCc2nnc(SCC(=O)Nc3cc(C)cc(C)c3)o2)cc(OC)c1OC | 1.1 | 1.1 | -10 | -13
O=C(c1ccc(Br)s1)N1CCN(c2ncccn2)CC1 | 0 | 0.2 | 80* | 98*
CCC(c1nnnn1C(C)(C)C)N1CCN(c2cc(Cl)ccc2C)CC1 (stereo unspecified) | 0.6 | 0.2 | 79* | 39
